We go through 4 compounds from PubChem BioAssay AID651662 (NMMLSC, 2012).

The source made the active and inactive calls.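 How the source made its calls: active means fitted concentration giving half the fluorescence drop below 100 µM; inactive means the rest.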

This test in a line: fluorescence decrease in K562 empty-vector cells, dose response, counter-screen for ABCB6 inhibitor project, cell-based, flow cytometry, PowderSet01 powders (AID 651662). The conditions noted are these: 1 h; series mostly up to 100 µM. On the technique in general: A counterscreen serves to expose hits that act by an unwanted route or on another target.
In the case of `CCOc1ccccc1NC(=O)c1nc(S(=O)(=O)Cc2cccc(C)c2)ncc1Cl`, the compound was classed as inactive.
As to `CCc1ccc(NC(=O)c2nc(S(=O)(=O)Cc3ccccc3)ncc2Cl)cc1`, the call was inactive.
Take `CC(=O)Nc1ccc(NC(=O)c2nc(S(=O)(=O)Cc3ccccc3)ncc2Cl)cc1`: the call was inactive.
On to `CC(=O)Nc1ccc(NC(=O)c2nc(S(=O)(=O)Cc3cccc(C)c3)ncc2Cl)cc1`, for which the outcome was inactive.
